Screens: PubChem, Broad Institute
Most compounds without a hit are left out; they make up all but 3.9% or so of the library.
HSF1 inh: HSF1 inhibition | NIH3T3-HGL HSE-luciferase, MG132-induced, luminescence 8 h; hits give low values | activity change, negative = inhibition, % at 7.5 µM (by protocol) | 300,000 compounds, 0.77% hits | AID 2098;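 active = more than half of replicate wells show activity change below -50%, luminescence cut by over half; inconclusive = some wells, but at most half, below -50%; inactive = no replicate well below -50%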;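 also: luciferase reports HSF-1 transcriptional activity via heat shock element; 0% = median of DMSO wells and -100% = zero luminescence signal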
HSF-1 act: increases HSF-1 driven luciferase reporter signal. NIH3T3-HGL HSF-1 luciferase reporter, MG132, 8 h; 100% = twice DMSO control signal. activation, % at 9 µM. 300,000 compounds, 1.7% hits;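 active = mean replicate activation of at least 50% with a set share of replicates each reaching 50%; inconclusive = only one of those two conditions met; inactive = mean below 50% and too few replicates reaching it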;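 also: 0% = median of the neutral control wells and 100% = twice that signal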
esBAF inh: SWI/SNF esBAF complex inhibition. reporter increase, % at 12.5 µM. AID 602393. 350,000 compounds, 2% hits. mouse ES cells, Bmi1-luciferase knock-in reporter, 24 h; 100% = twice the neutral-well signal; in the data active = activation above about 40%; inconclusive = no clear call, values can overlap the other calls;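 also: 0% = median of the plate's neutral control wells and 100% = double that signal; a rise in the Bmi1 reporter signal indicates esBAF inhibition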
MITF act: increases MITF-driven TRPM1 promoter luciferase signal; SK-MEL-5 TRPM1-promoter luciferase, 24 h; % of positive control, neutral wells = 0; activation, % at 12.5 µM; 300,000 compounds, 0.75% hits; AID 588334;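 active = mean activation of at least 80% with every replicate also reaching 80%; inconclusive = mean reaches 80% but some replicate falls short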;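 also: 0% = neutral control wells and 100% = parthenolide positive control wells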
Wnt act: activators of Wnt/beta-catenin signaling. Wnt/beta-catenin reporter cell assay, activator, plate reader. AID 743398. activation, % at 9.35 µM. 300,000 compounds, 1.2% hits; in the data active = activation above about 30%, passing the limit was not always enough; inconclusive = no clear call, values can overlap the other calls;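 also: 0% = neutral control wells and 100% = positive control wells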
The depositor's hits bear a star.

COc1cc(NC(=O)CN(C)S(=O)(=O)c2cccs2)cc(OC)c1 was read as HSF1 inh -4.7, HSF-1 act 10.7, esBAF inh 6.1, MITF act 4.7 and Wnt act -2.5.
Screening COC(=O)[C@H](Cc1ccccc1)NC(=O)NCc1ccc(C)cc1 returned HSF1 inh -2.2, HSF-1 act 0.9, esBAF inh -3.1 and Wnt act 51.2*.
For C[C@H]1CN([C@@H](C)CO)C(=O)Cc2cc(NC(=O)C3CC3)ccc2O[C@H]1CN(C)Cc1ccc(Cl)c(Cl)c1 the results were esBAF inh 0.8.
OCCC1CN(Cc2cccc(-n3cccn3)c2)CCN1Cc1ccccc1 (stereo unspecified) was read as HSF1 inh -64.8*, HSF-1 act -67.3, esBAF inh 4.2, MITF act 2.5 and Wnt act -0.9.
For COc1cc(-c2nc3cnccn3c2Nc2ccccc2)ccc1O the results were HSF1 inh 23.5, HSF-1 act 56.1*, esBAF inh -3.1, MITF act -6.4 and Wnt act 17.4.
Screening O=S(=O)(c1ccc(Cl)cc1)N1CCC(c2nc3ccccc3[nH]2)CC1 returned HSF1 inh 32.9, HSF-1 act 73.4*, MITF act -17.4 and Wnt act -1.9.
`Cc1ccc2c(c1)c1c(n2C)-c2[nH]ncc2CC1` gave HSF1 inh 12.4, HSF-1 act 11.5, esBAF inh 22.0 and Wnt act 40.6*.
COc1ccc2sc(NCc3ccccc3)nc2c1 was read as HSF1 inh 1.0, HSF-1 act 13.2, esBAF inh 98.9*, MITF act 111.0* and Wnt act 33.0*.
Screening Cc1ccccc1NC(=O)c1ccc2c(c1)OCCO2 returned HSF1 inh -65.5*, HSF-1 act -73.1, esBAF inh 46.7* and MITF act 66.9.
`Cc1cc(C)nc(NC(=O)/C=C/c2ccc(Cl)cc2Cl)c1` gave HSF1 inh 11.9, HSF-1 act 37.9, esBAF inh 65.8* and MITF act 88.1*.
Screening Cc1cccc(NC(=O)Cc2noc3ccccc23)c1C returned HSF1 inh 3.9, HSF-1 act 10.4, MITF act 15.1 and Wnt act 4.2.
For Cc1nc(NC(=O)c2ccccc2)sc1C the results were HSF1 inh 31.5, HSF-1 act 57.7*, esBAF inh 6.0 and Wnt act 4.0.
For CN(C)c1nc(N)nc(CSc2nnnn2-c2ccc(F)cc2)n1 the results were HSF1 inh 20.4, HSF-1 act 60.2*, esBAF inh -4.5, MITF act -17.3 and Wnt act -3.0.
Screening O=C(COC(=O)c1cccc(-n2cnnn2)c1)c1ccc(F)cc1 returned HSF1 inh -0.1, HSF-1 act 7.2, MITF act 53.1 and Wnt act 0.5.
Screening CC(C)CC#Cc1ccc2c(c1)O[C@H](CN(C)Cc1ccccn1)[C@@H](C)CN([C@H](C)CO)S2(=O)=O returned esBAF inh 0.3.
Screening CCC(=O)Nc1cccc(C(=O)OCC(=O)c2ccccc2Cl)c1 returned HSF1 inh 35.9, HSF-1 act 65.1*, esBAF inh 50.8* and MITF act 67.0.
`COC(=O)C(CCSC)NC(=O)c1cccc([N+](=O)[O-])c1` (stereo unspecified) gave HSF1 inh -14.1, HSF-1 act -37.4, esBAF inh -2.4 and MITF act -14.3.
For O=C(CNC(=O)c1ccc(Br)cc1)c1ccc(Br)cc1 the results were HSF1 inh 1.3, HSF-1 act 38.2, esBAF inh -3.5, MITF act 3.0 and Wnt act -0.3.
For COc1ccccc1NC(=O)Nc1ccc2c(c1)C(=O)N(C)C[C@@H](OC)[C@@H](C)CN(C)[C@@H](C)CO2 the results were esBAF inh -0.8.
Cc1ccc(-n2nnnc2-c2nc3ccccc3s2)cc1 was read as HSF1 inh -4.8, HSF-1 act -15.6 and MITF act 4.0.
Screening O=C1C(Cl)=C(N2CCN(c3ccccc3[N+](=O)[O-])CC2)C(=O)c2ccccc21 returned HSF1 inh 86.6, HSF-1 act 124.5*, MITF act -27.8 and Wnt act 14.0.
Screening CC(=O)COc1ccc2c(c1C)O/C(=C\c1ccco1)C2=O returned HSF1 inh 3.9, HSF-1 act 3.2, esBAF inh 61.3*, MITF act 64.4 and Wnt act 5.9.
COc1ccccc1N1CCN(Cc2cc(=O)c(OCC(=O)Nc3ccccc3)co2)CC1 was read as HSF1 inh -8.3, HSF-1 act 10.4, esBAF inh 8.0, MITF act 2.4 and Wnt act 2.8.
For CC(=O)N(C)C[C@H]1Oc2cc(-c3ccccc3)ccc2S(=O)(=O)N([C@@H](C)CO)C[C@@H]1C the results were esBAF inh 7.7.
For Cc1ccc(Cn2c(SCC(=O)NCc3ccco3)nc3ccsc3c2=O)cc1 the results were HSF1 inh 13.0, HSF-1 act 18.0, esBAF inh -0.6 and MITF act -1.7.
`CCn1c(SCC(=O)Nc2oc(C)c3c(C)n[nH]c(=O)c23)nc2sc(C)c(C)c2c1=O` gave HSF1 inh -71.3*, HSF-1 act -77.8, esBAF inh -0.9 and MITF act -1.5.
O=C(C[C@@H]1C=C[C@@H](NC(=O)C2CCC2)[C@@H](CO)O1)NCc1ccccc1Cl was read as esBAF inh 3.4.
`Clc1ccc(OCc2nc(-c3ccccn3)no2)c(Br)c1` gave HSF1 inh 17.7, HSF-1 act 42.3, esBAF inh -14.1 and Wnt act 11.4.
For COc1ccc(CCNC(=O)C2CC(c3ccc([N+](=O)[O-])cc3)=NO2)cc1 (stereo unspecified) the results were HSF1 inh 5.4, HSF-1 act 8.3, esBAF inh 37.4 and Wnt act 6.9.
Cc1ccc(O)c(NC(=O)c2ccco2)c1 was read as HSF1 inh -13.9, HSF-1 act -10.8, esBAF inh 18.4, MITF act 16.9 and Wnt act 10.7.
`COc1ccc(C=NNc2ccc([N+](=O)[O-])cn2)cc1` gave esBAF inh 52.4*, MITF act 74.3 and Wnt act 15.9.
`O=C(COC(=O)COc1ccc2c(c1)CCC2)Nc1ccccc1` gave esBAF inh 42.0*, MITF act 30.2 and Wnt act -0.2.
C[C@@H]1CN([C@H](C)CO)C(=O)Cc2cc(NC(=O)C3CC3)ccc2O[C@@H]1CN(C)S(=O)(=O)c1ccc(F)cc1 was read as esBAF inh 0.9.
